Counter-ions that a name gives are not always drawn.
tested on: Saccharomyces cerevisiae BY4741 SeMeCo community; assay: z-score of subpopulation abundance vs DMSO median, subpopulation auxotrophic for U; higher = larger share of this subpopulation than in DMSO controls; conditions: 10 µM; 24 h; SM minimal medium; subpopulation (auxotrophy): U
How it was run: (§1)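 A community of Saccharomyces cerevisiae BY4741 was built from four plasmids that each restored one auxotrophy and encoded a distinct fluorescent protein. Pre-grown overnight to OD600 1.0 and diluted to 0.3, it was dispensed at 70 µl into 384-well plates acoustically predosed with library drugs for a final 10 µM, and grown 24 h in minimal SM medium. Cells were then paraformaldehyde-fixed and imaged by automated confocal microscopy. Thresholds and autofluorescence correction came from single-auxotroph fluorescent strains, and each subpopulation's abundance was scored as a z-score relative to the vehicle-well median.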

Row | Compound | z-score of subpopulation abundance
1 | CN1C2CCCC1CC(NC(=O)c1nn(C)c3ccccc13)C2 (configuration not stated) [Granisetron] | 0.07
2 | Cc1[nH]c(=O)c(C#N)cc1-c1ccncc1 [Milrinone] | 0.34
3 | CN1CCOC(c2ccccc2)c2ccccc2C1 (configuration not stated) [Nefopam HCl] | 0.26

tested on: Saccharomyces cerevisiae BY4741 SeMeCo community; assay: z-score of subpopulation abundance vs DMSO median, subpopulation auxotrophic for H; higher = larger share of this subpopulation than in DMSO controls; conditions: 10 µM; 24 h; SM minimal medium; subpopulation (auxotrophy): H
How it was run: as §1

Row | Compound | z-score of subpopulation abundance
4 | NC(=O)N1c2ccccc2CC(=O)c2ccccc21 [Oxcarbazepine] | -0.49
5 | CC(=O)OCC1=C(C(=O)O)N2C(=O)[C@@H](NC(=O)CSc3ccncc3)[C@H]2SC1 [Cephapirin Benzathine] | 1.45
6 | OCc1ccccc1O[C@@H]1O[C@H](CO)[C@@H](O)[C@H](O)[C@H]1O [Salicin] | -0.5
7 | COc1cc(O)c(C(=O)Nc2nc(C(=O)NCCN(C(C)C)C(C)C)cs2)cc1OC [Acotiamide] | 0.24
8 | CC(=O)OCC(CCn1cnc2cnc(N)nc21)COC(C)=O [Famciclovir] | 0.1
9 | O=C(c1ccccc1)c1ccc2n1CCC2C(=O)O (configuration not stated) [Ketorolac] | -0.3
10 | CC[C@H]1OC(=O)[C@H](C)[C@@H](O[C@H]2C[C@@](C)(OC)[C@@H](O)[C@H](C)O2)[C@H](C)[C@@H](O[C@@H]2O[C@H](C)C[C@H](N(C)C)[C@H]2O)[C@](C)(O)C[C@@H](C)[C@@H]2N[C@@H](COCCOC)O[C@H]([C@H]2C)[C@]1(C)O [Dirithromycin] | -0.21
11 | C#CCC(Cc1cnc2nc(N)nc(N)c2n1)c1ccc(C(=O)N[C@@H](CCC(=O)O)C(=O)O)cc1 (some centres not stated) [Pralatrexate] | 3.97
12 | NNc1nncc2ccccc12 [Hydralazine HCl] | -1.09
13 | COc1cccc2c1C(=O)c1c(O)c3c(c(O)c1C2=O)CC(O)(C(=O)CO)CC3OC1CC(N)C(O)C(C)O1 (configuration not stated) [Doxorubicin (Adriamycin) HCl] | 4.08
14 | CCN1CCCC1CNC(=O)c1cc(S(N)(=O)=O)ccc1OC (configuration not stated) [Sulpiride] | -0.37
15 | CCCCC(F)(F)[C@@]1(O)CC[C@H]2[C@@H](CC(=O)[C@@H]2CCCCCCC(=O)O)O1 [Lubiprostone] | -0.12
16 | CCCN[C@H]1CCc2nc(N)sc2C1 [Pramipexole] | -0.21
17 | Cc1c(Nc2ncccc2C(=O)O)cccc1C(F)(F)F [Flunixin Meglumin] | -0.33
18 | COc1ccc2[nH]c([S+]([O-])Cc3ncc(C)c(OC)c3C)nc2c1 (configuration not stated) [Omeprazole Sodium] | 1.92
19 | CO[C@H]1C[C@@H]2CC[C@@H](C)[C@@](O)(O2)C(=O)C(=O)N2CCCC[C@H]2C(=O)O[C@H]([C@H](C)C[C@@H]2CC[C@@H](OP(C)(C)=O)[C@H](OC)C2)CC(=O)[C@H](C)/C=C(\C)[C@@H](O)[C@@H](OC)C(=O)[C@H](C)C[C@H](C)/C=C/C=C/C=C/1C [Ridaforolimus (Deforolimus, MK-8669)] | 15.9
20 | C#C[C@]1(OC(C)=O)CC[C@H]2[C@@H]3CCC4=C[C@@H](OC(C)=O)CC[C@@H]4[C@H]3CC[C@@]21C [Ethynodiol diacetate] | -0.43

Row | Compound | z-score of subpopulation abundance
21 | Cc1ccccc1C(OCCN(C)C)c1ccccc1 (configuration not stated) [Orphenadrine Citrate] | -0.33
22 | CCOc1cc(N)c([N+](=O)[O-])cc1C(=O)NC1CCN(CC2CC=CCC2)CC1 (configuration not stated) [Cinitapride Hydrogen Tartrate] | -0.46
23 | CC1(C)[C@H](C(=O)O)N2C(=O)C[C@H]2S1(=O)=O [Sulbactam sodium] | -0.33
24 | O=C(O)c1cc(=O)c2c(OCC(O)COc3cccc4oc(C(=O)O)cc(=O)c34)cccc2o1 [Disodium Cromoglycate] | -0.75
25 | Clc1ccc(C(Cn2ccnc2)OCc2c(Cl)cccc2Cl)c(Cl)c1 (configuration not stated) [Isoconazole nitrate] | 21
26 | CCCCCCCCN=C(N)NC(N)=NCc1ccc(Cl)c(Cl)c1 [Olanexidine Hydrochloride semihydrate] | 4.73
27 | NC(=O)c1ncn([C@@H]2O[C@H](CO)[C@@H](O)[C@H]2O)n1 [Ribavirin] | -0.52
28 | CC1(C)S[C@@H]2[C@H](NC(=O)[C@H](N)c3ccccc3)C(=O)N2[C@H]1C(=O)OCOC(=O)[C@@H]1N2C(=O)C[C@H]2S(=O)(=O)C1(C)C [Sultamicillin] | 1.56
29 | CN1C2CCCC1CC(NC(=O)c1nn(C)c3ccccc13)C2 (configuration not stated) [Granisetron] | -1.03
30 | CCC[C@@H]1C[C@@H](C(=O)N[C@@H]([C@H]2O[C@H](SC)[C@H](O)[C@@H](O)[C@H]2O)[C@@H](C)O)N(C)C1 [Lincomycin HCl] | -0.53
31 | CCc1c2c(nc3ccc(OC(=O)N4CCC(N5CCCCC5)CC4)cc13)-c1cc3c(c(=O)n1C2)COC(=O)[C@]3(O)CC [Irinotecan HCl Trihydrate] | 0.65
32 | Cc1[nH]c(=O)c(C#N)cc1-c1ccncc1 [Milrinone] | -0.52
33 | C[C@@H](O)[C@H]1C(=O)N2C(C(=O)O)=C(S[C@@H]3CN[C@H](C(=O)Nc4cccc(C(=O)O)c4)C3)[C@H](C)[C@H]12 [Ertapenem sodium] | 0.48
34 | CN(C)CCc1c[nH]c2ccc(C[C@H]3COC(=O)N3)cc12 [Zolmitriptan] | -0.77
35 | Clc1ccc(C(Cn2ccnc2)OCc2ccsc2Cl)c(Cl)c1 (configuration not stated) [Tioconazole] | 19.7
36 | CN1CCOC(c2ccccc2)c2ccccc2C1 (configuration not stated) [Nefopam HCl] | -0.62
37 | C[C@]1(Cn2ccnn2)[C@H](C(=O)O)N2C(=O)C[C@H]2S1(=O)=O [Tazobactam] | -1.1
